An excerpt weighted towards active compounds, which were near 9.6% of everything screened.
USP30 block: inhibitors of human USP30 deubiquitinase; Ubiquitin carboxyl-terminal hydrolase 30 (Homo sapiens), Q70CQ3; purified USP30, Ub-rhodamine cleavage fluorescence; inhibition, % at 25 µM; hit rate 5.3% among 47,000
USP17 block: inhibitors of human USP17 deubiquitinase. Ubiquitin carboxyl-terminal hydrolase 17-like protein 5 (Homo sapiens), A8MUK1. purified USP17, Ub-rhodamine cleavage fluorescence, 3 h. inhibition, % at 50 µM. hit rate 6.5% among 47,000. AID 1645855, 2021
Target sequence (A8MUK1 whole entry, looked up): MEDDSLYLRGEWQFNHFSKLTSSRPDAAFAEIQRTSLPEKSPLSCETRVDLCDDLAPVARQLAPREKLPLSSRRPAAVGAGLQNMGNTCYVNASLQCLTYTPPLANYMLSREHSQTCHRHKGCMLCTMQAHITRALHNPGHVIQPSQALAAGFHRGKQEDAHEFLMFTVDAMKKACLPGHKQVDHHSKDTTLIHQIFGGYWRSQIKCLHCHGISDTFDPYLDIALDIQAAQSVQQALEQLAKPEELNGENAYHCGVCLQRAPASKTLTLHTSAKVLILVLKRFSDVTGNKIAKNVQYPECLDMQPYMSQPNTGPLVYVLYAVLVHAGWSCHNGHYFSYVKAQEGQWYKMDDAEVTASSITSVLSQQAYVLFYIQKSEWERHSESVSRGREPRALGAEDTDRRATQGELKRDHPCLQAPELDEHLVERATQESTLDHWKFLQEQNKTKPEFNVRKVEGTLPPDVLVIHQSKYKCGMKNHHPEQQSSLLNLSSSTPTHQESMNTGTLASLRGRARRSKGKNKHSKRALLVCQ
The depositor's hits bear a star. Cut-off read from the data, not from the text of the source: active = inhibition above about 30%; inactive = the rest.

For N#Cc1ccc(NC(=O)C2CC(=O)N(Cc3ccccc3)C2)cc1 (stereo not drawn) the results were USP30 block -10 and USP17 block -2.
For O=C(Nc1ccc(-n2cccc2)cc1)c1cccc([N+](=O)[O-])c1 the results were USP30 block 37* and USP17 block 8.
For CCOc1cc2c(cc1OCC)C(c1c(OC)ccc3ccccc13)NCC2 (stereo not drawn) the results were USP30 block 38* and USP17 block 0.
For COCCNC(=O)Cn1c(=O)n(Cc2ccccc2)c(=O)c2c3c(sc21)CCC3 the results were USP30 block 59* and USP17 block 29.
COc1ccc(Nc2nc(C(=O)NCc3ccc4c(c3)OCO4)cc3occc23)cc1 was read as USP30 block -37 and USP17 block 63*.
For COc1ccccc1NS(=O)(=O)c1ccc2oc(SCc3cn4c(C)cc(C)nc4n3)nc2c1 the results were USP30 block 31*.
For Cc1ccc2cc3c(nc2c1)OC(=O)N(CCc1cccc(F)c1)C3 the results were USP30 block 19 and USP17 block 20.
For O=C1OC(C(=O)O)Cc2ccc(Cl)cc21 (stereo not drawn) the results were USP30 block 8 and USP17 block -3.
`CN(C)S(=O)(=O)Oc1ccc(C(=O)Nc2ccc(F)cc2)cc1` gave USP30 block 41* and USP17 block 40*.
Screening Cc1ccc(Nc2cc(C)nc(N3CCN(C(=O)CCC4CCCCC4)CC3)n2)cc1 returned USP30 block 8 and USP17 block 8.
Screening CC(C)(C)c1ccc(NC(=O)CSc2nnc3ccccn23)cc1 returned USP30 block 19 and USP17 block 6.
For COc1ccc(C2CC(=O)N(c3cccc(F)c3)C(=O)C2)cc1OC the results were USP30 block -21 and USP17 block -8.
Screening C[C@H]1CCCC(=O)CCCCCc2cc(OCc3ccccc3)cc(O)c2C(=O)O1 returned USP30 block 32* and USP17 block 21.
For COc1ccc(NC(=O)COc2cc(CSc3ccccc3)ncc2OC)cc1 the results were USP30 block 43* and USP17 block 61*.
`Cc1ccc(C(C(=O)NCc2ccc3c(c2)OCO3)N(C(=O)c2ccc3c(c2)OCCO3)C2CCCC2)cc1` (stereo not drawn) gave USP30 block -108 and USP17 block 49*.
`COc1ccc(-c2nc3cnccc3o2)cc1NC(=O)c1cccc(F)c1` gave USP30 block -28 and USP17 block 49*.
For COc1cccc(CNC(=O)Cc2c(C)n[nH]c2C)c1 the results were USP30 block -6.
Screening Cc1nnc(C(=O)Nc2cccc(C(=O)NCCN3CCCCCC3)c2)s1 returned USP30 block inactive and USP17 block -107.
For O=S(=O)(Nc1ccccc1Cl)c1ccc(N2CCCCS2(=O)=O)cc1 the results were USP30 block 6 and USP17 block -3.
Screening COc1ccc(-c2nc(C(N)=O)c3[nH]c(=O)n(-c4ccc(OC)c(OC)c4)c3n2)cc1 returned USP30 block -13 and USP17 block -10.
O=C(CCCCn1c(=O)c2ccccc2n(CC(=O)Nc2ccc3c(c2)OCCO3)c1=O)NCc1ccco1 was read as USP30 block 27 and USP17 block 16.
Cc1ccc(CNC(=O)c2nc(CS(=O)(=O)c3ccccc3)no2)o1 was read as USP30 block -3 and USP17 block -1.
`CC1CCN(S(=O)(=O)N2CCCC(C(=O)NCc3ccccn3)C2)CC1` (stereo not drawn) gave USP30 block -28 and USP17 block -9.
For CC1=C(c2ccc(Cl)cc2)S(=O)(=O)NC1=NCC(=O)Nc1ccc(F)cc1 the results were USP30 block 44* and USP17 block 64*.
Screening COc1ccc2c(CNCCCc3ccccc3)c(C(=O)O)n(C)c2c1 returned USP30 block -1 and USP17 block 2.
`O=S(=O)(Nc1ccc(O)cc1)c1ccc2oc3ccc(S(=O)(=O)Nc4ccc(O)cc4)cc3c2c1` gave USP30 block 34* and USP17 block 54*.
Screening CC(NC(=O)COc1ccc2ccccc2c1)C(=O)O (stereo not drawn) returned USP30 block 2 and USP17 block 0.
CCCC(=O)N1CCC(c2nc3ccc(F)cn3c2NC2CCCC2)CC1 was read as USP30 block -385 and USP17 block -108.
`O=C1CC(C(=O)Nc2cccc(F)c2)n2nc(SCc3ccccc3)nc2N1` (stereo not drawn) gave USP30 block 43* and USP17 block 1.
For O=C(CSc1ccc2nnc(-c3cccc(F)c3)n2n1)c1ccccc1 the results were USP30 block -22 and USP17 block 30*.
Screening COc1cc2c(cc1OC)C(c1ccccc1)N(Cc1ccno1)CC2 (stereo not drawn) returned USP30 block 20 and USP17 block 0.
Screening CCN1CCN(C(=O)c2cc3occc3c(Nc3ccc(OC)cc3)n2)CC1 returned USP30 block 0 and USP17 block -5.
`Cc1ccc(Cn2ccc3nc(N4CCN(C)CC4)ncc3c2=O)cc1` gave USP30 block 25 and USP17 block 13.
`COCCn1c(=S)[nH]c2cc(C(=O)NCCSCc3ccccc3)ccc2c1=O` gave USP30 block 71* and USP17 block 27.
For COc1ccccc1C1CCNc2ccccc2N1 (stereo not drawn) the results were USP30 block -49 and USP17 block 0.
`C[C@]12C(=O)N(c3ccccc3C(=O)NC3CCCCC3)C(=O)N1CCc1c2[nH]c2ccccc12` gave USP30 block 32* and USP17 block 45*.
COCCn1cnc2c1c(=O)n(CC(=O)NCCc1ccc(Cl)cc1)c(=O)n2Cc1ccccc1 was read as USP30 block -6 and USP17 block 8.
For O=C(c1ccc2ccccc2c1)N1CCN(c2ncnc3c2nnn3Cc2ccccc2)CC1 the results were USP30 block 29 and USP17 block 0.
`Cc1ccc(F)cc1S(=O)(=O)n1cc2c(=O)n(C(C)C)c(=O)n(C(C)C)c2n1` gave USP30 block -6 and USP17 block -6.
For CC(Nc1ncnc2cc(-c3ccc(Cl)cc3)sc12)c1ccccn1 (stereo not drawn) the results were USP30 block 0 and USP17 block -19.
`Cc1cccc(CNC(=O)c2cnc3c(C)cccn3c2=O)c1` gave USP30 block -5 and USP17 block -3.
Screening CN1CCC2(CC1)Cc1ccccc1CN(C(=O)c1ccccc1)C2 returned USP30 block -277 and USP17 block -60.
Screening Cc1ccc(NC(=O)Cn2cc(-c3nc(C4CC4)no3)ccc2=O)cc1 returned USP30 block 36* and USP17 block 15.
`O=C(Nc1cccc(Cl)c1Oc1ccc(S(=O)(=O)N2CCOCC2)cc1)C(F)(F)F` gave USP30 block -6 and USP17 block 1.
For O=C(Nc1ccc(F)c(F)c1)C1Oc2ccccc2NC1=O (stereo not drawn) the results were USP30 block 16 and USP17 block 14.
`Cc1cccc(-n2c(Cc3cccn3C)nnc2SCC(=O)N2CCC(C)CC2)c1C` gave USP30 block -4 and USP17 block -2.
For COc1ccc(C2CCCN2C(=O)c2cnn3cc(C)cnc23)c(OC)c1 (stereo not drawn) the results were USP30 block -2 and USP17 block -1.
For O=C(CSc1cn(Cc2cccc(F)c2)c2ccccc12)Nc1ccccc1C(F)(F)F the results were USP30 block 18 and USP17 block 11.

Source: PubChem BioAssay (Buhrlage Lab, Dana-Farber Cancer Institute and Novartis Institutes for BioMedical Research (Cambridge, Mass))
